This passage reports growth results from PubChem BioAssay (NCI).

Among the test systems are HCT-15 colon; HT29 colon; SNB-75 CNS; SNB-19 CNS; U251 CNS; PC-3 prostate; SK-MEL-5 melanoma; UACC-62 melanoma; LOX IMVI melanoma; SK-MEL-28 melanoma; SK-MEL-2 melanoma; EKVX NSCLC; SN12C renal; UO-31 renal; TK-10 renal; ACHN renal; CAKI-1 renal; A498 renal; CCRF-CEM leukemia; MOLT-4 leukemia.
Experiment in all cases: NCI-60 one-dose screen, 48 h (100 = growth as untreated, 0 = no growth, -100 = all killed)
Settings in all cases: 10 µM unless noted

The panel holds about 83,000 compounds, 20% with a hit somewhere; the sample as a whole holds those more often.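 Each cell line was grown in a 96-well plate and treated with one concentration of compound for 48 hours. Values below 10 were considered active.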 Values without a mark were called inactive. Activity calls are given as the source filed them.

For `Cc1ccc(-c2nn(-c3ccccc3)cc2C=C2C(=O)ON=C2C(C)C)cc1`, the growth in the experiment on HCT-15 colon is 63%; in the experiment on HT29 colon, 44.5%; in the experiment with SNB-75 CNS, 70.3%; in the experiment on SNB-19 CNS it was 78.4%; in the experiment with U251 CNS, 52.4%; in the experiment with PC-3 prostate it was 63.5%. Also, the growth in the experiment with SK-MEL-5 melanoma was 87.1%; in the experiment with UACC-62 melanoma, 75.8%; in the experiment on LOX IMVI melanoma, 2% (active); in the experiment with SK-MEL-28 melanoma it was 88.7%; with SK-MEL-2 melanoma, 84.5%; in the experiment with EKVX NSCLC, 102%. Besides, the growth in the experiment with SN12C renal is 75.9%; in the experiment on UO-31 renal, 72%; in the experiment on TK-10 renal it was 86.9%; in the experiment with ACHN renal, 89.3%; in the experiment with CAKI-1 renal, 61.3%; in the experiment with A498 renal, 84.9%. Moreover, the growth with CCRF-CEM leukemia was 1.71% (active); in the experiment with MOLT-4 leukemia, -15.6% (active).
As for `C#CCn1cnc2c(Nc3cccc(NC(=O)C=C)c3)ncnc21`, the growth with HCT-15 colon is 73.3%; in the experiment on HT29 colon it was 90.6%; in the experiment with SNB-75 CNS, 66%; in the experiment on SNB-19 CNS it was 89.9%; in the experiment on U251 CNS, 88.2%; with PC-3 prostate, 71.5%. The growth in the experiment with SK-MEL-5 melanoma is 88.7%; with UACC-62 melanoma, 82.6%; in the experiment on LOX IMVI melanoma, 100%; in the experiment on SK-MEL-28 melanoma it was 87.6%; in the experiment on SK-MEL-2 melanoma, 84.1%; in the experiment on EKVX NSCLC it was 84.8%. In addition, the growth in the experiment with SN12C renal is 83.4%; in the experiment on UO-31 renal, 42.3%; in the experiment with TK-10 renal, 93.3%; in the experiment on ACHN renal it was 69.1%; in the experiment on CAKI-1 renal, 82.1%; in the experiment with A498 renal, 80.5%. The figures for the growth in the experiment with CCRF-CEM leukemia and with MOLT-4 leukemia were 81.6% and 71.2%, respectively.
With `CCCCOC(=O)OCc1cc(=O)c(O)co1`, the growth in the experiment with HCT-15 colon was 106%; in the experiment on HT29 colon, 101%; in the experiment on SNB-75 CNS it was 91.5%; with SNB-19 CNS, 99%; in the experiment on U251 CNS, 99.5%; with PC-3 prostate, 99.6%. In addition, the growth in the experiment with SK-MEL-5 melanoma is 104%; in the experiment on UACC-62 melanoma it was 99.4%; in the experiment on LOX IMVI melanoma, 99.9%; in the experiment with SK-MEL-28 melanoma, 107%; in the experiment on SK-MEL-2 melanoma, 109%; with EKVX NSCLC, 99.7%. Also, the growth with SN12C renal was 99.2%; in the experiment with UO-31 renal, 92.1%; in the experiment on TK-10 renal it was 94.5%; in the experiment with ACHN renal it was 97.7%; in the experiment on CAKI-1 renal, 93.3%; in the experiment on A498 renal it was 110%. In addition, the growth in the experiment on CCRF-CEM leukemia was 109%; in the experiment on MOLT-4 leukemia, 102%.
On to `COc1cccc(/C=C/C(=O)c2cc3c(N)c(C(=O)Nc4ccccc4)sc3nc2C)c1`, for which the growth is -35.1% (active) in the experiment with HCT-15 colon; -7.47% (active) with HT29 colon; 3% (active) with SNB-75 CNS; -3.91% (active) in the experiment with SNB-19 CNS; -52.9% (active) in the experiment with U251 CNS; 41.7% with PC-3 prostate. In addition, the growth is 34.8% in the experiment with SK-MEL-5 melanoma; 20.2% in the experiment on UACC-62 melanoma; -83.2% (active) with LOX IMVI melanoma; 50.4% with SK-MEL-28 melanoma; 25.6% in the experiment on SK-MEL-2 melanoma; 75.8% with EKVX NSCLC. Further, the growth in the experiment with SN12C renal is 8.27% (active); with UO-31 renal, 11.8%; with TK-10 renal it was 40.1%; in the experiment on ACHN renal it was 33.5%; with CAKI-1 renal it was 15.4%; in the experiment with A498 renal, 58.8%. The growth in the experiment with CCRF-CEM leukemia is 7.86% (active); with MOLT-4 leukemia, 20.8%.
As for `COC(=O)c1cc(-c2ccc(S(C)(=O)=O)cc2)[nH]c1N/N=C/c1c(Cl)cccc1Cl`, the growth in the experiment on HCT-15 colon is 26.2%; in the experiment with HT29 colon, 14.5%; in the experiment with SNB-75 CNS, 10.1%; with SNB-19 CNS it was 22.8%; in the experiment with U251 CNS it was 26.8%; with PC-3 prostate, 15.6%. Further, the growth in the experiment with SK-MEL-5 melanoma is 25.7%; in the experiment with UACC-62 melanoma, 58%; in the experiment on LOX IMVI melanoma, 43.6%; in the experiment with SK-MEL-28 melanoma, 28.2%; with SK-MEL-2 melanoma, -18.8% (active); in the experiment on EKVX NSCLC, 42.2%. Further, the growth with SN12C renal was 39.4%; with UO-31 renal it was 22.5%; in the experiment on TK-10 renal, 19.2%; in the experiment with ACHN renal, 53.7%; in the experiment with CAKI-1 renal, 30.3%; with A498 renal, -22.5% (active). In addition, the growth in the experiment on CCRF-CEM leukemia is 1.59% (active); in the experiment on MOLT-4 leukemia, 6.05% (active).
In the case of `COc1ccc2c(c1)[n+]([O-])c(C(=O)/C=C/C=C(\Cl)c1cc(OC)c(OC)c(OC)c1)c(C)[n+]2[O-]`, the growth was 95.4% with HCT-15 colon; 101% with HT29 colon; -26% (active) in the experiment with SNB-75 CNS; 55.9% in the experiment with SNB-19 CNS; 8.58% (active) in the experiment with U251 CNS; 93% in the experiment with PC-3 prostate. Moreover, the growth in the experiment with SK-MEL-5 melanoma is 121%; in the experiment with UACC-62 melanoma, 68.2%; with LOX IMVI melanoma, 41.7%; in the experiment on SK-MEL-28 melanoma, 99.1%; in the experiment on SK-MEL-2 melanoma, 47.2%; in the experiment with EKVX NSCLC, 85.6%. Besides, the growth was 78.1% in the experiment with SN12C renal; 107% in the experiment on UO-31 renal; 89.2% with TK-10 renal; 44.7% in the experiment on ACHN renal; 79.1% in the experiment on CAKI-1 renal; 96.6% in the experiment with A498 renal. Also, the growth with CCRF-CEM leukemia is 99.8%; with MOLT-4 leukemia, 96.1%.
In the case of `COc1ccc(C2=Nc3c/c(=C\c4c(O)[nH]c5ccc(Cl)cc45)ccc3=N2)cc1`, the growth was 22.5% in the experiment on HCT-15 colon; -13.9% (active) in the experiment on HT29 colon; 36.2% in the experiment with SNB-75 CNS; 65% with SNB-19 CNS; 42% with U251 CNS; 37% with PC-3 prostate. Further, the growth in the experiment with SK-MEL-5 melanoma was 34.7%; in the experiment with UACC-62 melanoma it was 48.1%; in the experiment on LOX IMVI melanoma, 9.27% (active); in the experiment on SK-MEL-28 melanoma it was 35.6%; in the experiment with SK-MEL-2 melanoma, 20.1%; in the experiment on EKVX NSCLC it was 56.6%. The growth was 73.4% in the experiment on SN12C renal; 59% with UO-31 renal; 82.5% in the experiment on TK-10 renal; 70.1% with ACHN renal; 51.3% in the experiment with CAKI-1 renal; 25.9% in the experiment on A498 renal. The growth with CCRF-CEM leukemia was 8.54% (active); with MOLT-4 leukemia it was 19.9%.
In the case of `CCN(CC)CCOc1ccc(C(=C(C)c2ccc(Cl)cc2)c2ccc(OCCN(CC)CC)cc2)cc1`, the growth with HCT-15 colon is -76.9% (active); with HT29 colon, -74.8% (active); in the experiment with SNB-75 CNS, -92.6% (active); in the experiment with SNB-19 CNS, -81.8% (active); in the experiment with U251 CNS it was -81.6% (active); with PC-3 prostate, -59.3% (active). The growth with SK-MEL-5 melanoma was -98% (active); in the experiment with UACC-62 melanoma, -78.1% (active); in the experiment on LOX IMVI melanoma, -88.5% (active); in the experiment with SK-MEL-28 melanoma, -88.5% (active); in the experiment with SK-MEL-2 melanoma it was -60.2% (active); with EKVX NSCLC, 26.1%. The growth with SN12C renal is -83.7% (active); in the experiment on UO-31 renal, -92.8% (active); in the experiment with TK-10 renal, -87.2% (active); in the experiment with ACHN renal it was -88.3% (active); with CAKI-1 renal it was -95.7% (active); in the experiment on A498 renal, 7.66% (active). For the same molecule, the growth is -62.8% (active) in the experiment on CCRF-CEM leukemia and -64.2% (active) in the experiment with MOLT-4 leukemia.
